The results in this text go back to PubChem BioAssay (EPA / NIEHS).

Active and inactive are the calls of the source. The calls were made as follows: active = hit-call score of the fitted dose curve at least 0.9, where 1 is the maximum; inactive = score below 0.9.

The assay in a line: ATG_PBREM_CIS: Attagene CIS-FACTORIAL HepG2 Assay for human Phenobarbital-responsive Enhancer Module (PBREM) (AID 2282955). Particulars: HepG2 PBREM cis-reporter, Attagene multiplexed transcription; actives raise or lower the signal. The procedure:
ATG_CIS is a cell-based, multiplexed-readout assay that uses HepG2, a human liver cell line, with measurements taken at 24 hours after chemical dosing in a 24-well plate.ATG_PBREM_CIS is one of 52 assay component(s) measured or calculated from the ATG_CIS assay. It is designed to make measurements of mRNA induction, a form of inducible reporter, as detected with fluorescence intensity signals by Reverse transcription polymerase chain reaction (RT-PCR) and Capillary electrophoresis technology.Data from the assay component ATG_PBREM_CIS was analyzed into 1 assay endpoint. This assay endpoint, ATG_PBREM_CIS, was analyzed with bidirectional fitting relative to DMSO as the negative control and baseline of activity. Using a type of inducible reporter, measures of mRNA for gain or loss-of-signal activity can be used to understand the reporter gene at the transcription factor-level as they relate to the gene NR1I3. Furthermore, this assay endpoint can be referred to as a primary readout, because this assay has produced multiple assay endpoints where this one serves a reporter gene function. To generalize the intended target to other relatable targets, this assay endpoint is annotated to the nuclear receptor intended target family, where the subfamily is non-steroidal.
Human liver HepG2 cells are transiently transfected with multiple reporter transcription units (MRTUs) in 6-well plates using FuGene 6 reagent (Roche; 3 ml FuGene/1 mg DNA). The MRTU constructs are regulated by a cis-regulating element (promoter). […] A major difference between the CIS and TRANS system is that in CIS activities of endogenous TFs are measured, whereas the TRANS assay evaluates changes in activities of exogenous, chimeric NR-Gal4 proteins. […] At the end of 24 hour incubation, total RNA was isolated using TriZol reagent (Invitrogen). The isolated RNA is then reverse-transcribed using oligo(dT) primer and Mo-MLV reverse transcriptase (Invitrogen) with DNAse I (Ambion) treatment for 30 min. The one-tenth of the produced cDNA was amplified by PCR using Taq DNA polymerase (Invitrogen) and two reporter sequence-specific primers. The PCR products were fluorescently labeled by primer extension with 6-arboxyfluorescein (6-FAM) 5'-labeled reporter sequence-specific primer (2 min at 95 C, 20 s at 68 C and 10 min at 72 C) and these products were digested with 5U of HpaI (New England Biolabs) for 2h at 37 C. The fragments were purified using Qiaquick PCR columns (Qiagen), analyzed on an ABI 3130xL genetic analyzer (Applied Biosystems) with peak positions identified by using a set of X-rhodamine (ROX)-labeled MapMarker1000 molecular weight standards (BioVentures). The raw capillary electrophoresis data was processed using Attagraph software (Attagene).
As to `O=S(=O)(O)CCC(F)(F)C(F)(F)C(F)(F)C(F)(F)C(F)(F)C(F)(F)C(F)(F)C(F)(F)F`, the outcome was inactive.

Turning to `C[Si](C)O[Si](C)C`, the outcome was inactive.

As for `CN(C(=O)C(F)(F)C(F)(F)C(F)(F)F)[Si](C)(C)C`, the outcome was inactive.

`CCN=C1C=CC(=C(c2ccc(N(CC)CC)cc2)c2ccc(N(CC)CC)cc2)c2ccccc21`: the AC50 was 47.8 nM (active).

As to `O=c1cccc[nH]1`, the result was inactive.

Consider `O=C1C=CC(=O)N1c1ccc(Cc2ccc(N3C(=O)C=CC3=O)cc2)cc1`, for which the result was inactive.

Take `Nc1cccnc1N`: the outcome was inactive.

For the molecule `O=C1OC(=O)c2ccc3c4c(ccc1c24)C(=O)OC3=O`, the result was inactive.

As to `Oc1ccc2c(c1)CCC2`, the outcome was inactive.

As to `NC(O)(C(F)(F)F)C(F)(F)F`, the result was inactive.

Regarding `O=C(Cl)C(F)(F)C(F)(F)C(F)(F)C(F)(F)C(F)(F)C(F)(F)F`, the outcome was inactive.

Consider `OCCCCl`, for which the outcome was inactive.

Consider `C=CC(=O)OCCC(F)(F)C(F)(F)C(F)(F)C(F)(F)F`, for which the result was inactive.

Turning to `O=C=Nc1cccc2c(N=C=O)cccc12`, the result was inactive.

Turning to `Cc1cnccn1`, the result was inactive.

In the case of `CCC/C=C/CO`, the result was inactive.

`OCCC(O)CO` (stereo not given): the result was inactive.

In the case of `Brc1ccccn1`, the result was inactive.

Consider `O=c1[nH]cccc1O`, for which the outcome was inactive.

Turning to `CCCCCCCC/C=C\CCCCCCCC(=O)N(C)CC(=O)O`, the result was inactive.

`CC(C)=CCCC(C)O` (stereo not given): the outcome was inactive.

Regarding `CC1CCCCC1`, the result was inactive.

On to `O=C(Cl)C(F)(F)C(F)(F)C(F)(F)C(F)(F)C(F)(F)C(F)(F)C(F)(F)F`, for which the outcome was inactive.

In the case of `CCN(CC)c1ccc(C=O)c(O)c1`, the outcome was inactive.

As for `Nc1c(Br)cc([N+](=O)[O-])cc1Br`, the outcome was inactive.

`CCOC(OCC)OCC`: the outcome was inactive.

Regarding `FC(F)(F)C(F)(F)C(F)(F)CC1CO1` (stereo not given), the outcome was inactive.

`OCCCc1cccnc1`: the outcome was inactive.

On to `O=C(F)C1(F)C(F)(F)C(F)(F)C(F)(F)C(F)(F)C1(F)F`, for which the result was inactive.

For the molecule `C=C(C)CCCC`, the outcome was inactive.

For the molecule `OCC(F)(F)C(F)(F)C(F)(F)C(F)(F)C(F)(F)C(F)(F)C(F)(F)C(F)(F)CO`, the outcome was inactive.

In the case of `COC(F)(C(F)F)C(F)(F)F` (stereo not given), the outcome was inactive.

On to `C=CC(=O)OCC(F)(F)C(F)(F)C(F)(F)C(F)(F)C(F)(F)C(F)(F)C(F)(F)C(F)F`, for which the result was inactive.

As for `N#Cc1ccccc1O`, the result was inactive.

In the case of `OCC1CCCO1` (stereo not given), the outcome was inactive.

Take `NCC(F)(F)C(F)(F)C(F)(F)C(F)(F)C(F)(F)C(F)(F)F`: the result was inactive.

On to `O=S(=O)(OCC(F)(F)F)C(F)(F)C(F)(F)C(F)(F)C(F)(F)F`, for which the result was inactive.

As to `Cc1cc(C)c(O)c(C(C)(C)C)c1`, the outcome was inactive.

In the case of `CCCCOC(=O)C(C)O` (stereo not given), the outcome was inactive.

In the case of `NC(=O)C(F)(F)C(F)(F)C(F)(F)C(F)(F)C(N)=O`, the result was inactive.

For orientation: AC50 means the concentration at which the activity in the assay is half-maximal.
